# Laboratory results as given in article PMC7862700, “An all-to-all approach to the identification of sequence-specific readers for epigenetic DNA modifications on cytosine”.
# How the values were obtained:
# Experiment in all cases: DAPPL (digital affinity profiling via proximity ligation, sequencing); 10 mM Tris-HCl pH 7.5, 50 mM NaCl, 1 mM DTT, 4% glycerol, room temperature, 30 min; GST-TFs on glutathione beads, 16-mer random dsDNA library, 0.1% formaldehyde crosslink after washing; high values mean tight binding
# Settings in all cases: protein: recombinant; tags: N-terminal GST; dsDNA, one strand shown
# ERF = molecular target: T1, ERF (Homo sapiens, UniProt P50548 1-548)
# T1 sequence: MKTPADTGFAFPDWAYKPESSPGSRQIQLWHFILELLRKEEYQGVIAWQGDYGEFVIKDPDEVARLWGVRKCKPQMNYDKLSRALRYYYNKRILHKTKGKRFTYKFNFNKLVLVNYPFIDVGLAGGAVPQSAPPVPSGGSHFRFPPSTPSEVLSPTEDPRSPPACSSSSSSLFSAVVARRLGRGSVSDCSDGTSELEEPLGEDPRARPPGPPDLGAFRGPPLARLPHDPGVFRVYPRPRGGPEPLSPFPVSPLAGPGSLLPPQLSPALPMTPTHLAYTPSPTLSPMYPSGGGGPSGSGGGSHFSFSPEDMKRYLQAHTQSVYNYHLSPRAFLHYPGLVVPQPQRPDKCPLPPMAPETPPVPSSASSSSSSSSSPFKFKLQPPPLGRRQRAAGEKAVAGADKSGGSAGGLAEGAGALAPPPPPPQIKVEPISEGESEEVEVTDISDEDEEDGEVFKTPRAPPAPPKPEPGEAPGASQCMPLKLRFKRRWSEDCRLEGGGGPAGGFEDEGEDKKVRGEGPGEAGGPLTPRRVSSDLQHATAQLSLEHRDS
# Summary of the method: (§1)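 Binding signal is given per hexamer as its read frequency for a factor divided by its frequency in the tag-only sample. GST-fused human transcription factors were expressed in yeast, captured on glutathione beads, barcoded with DNA and pooled with that sample, then incubated with 200 nmole of a 16-mer random double-stranded DNA library in Tris/NaCl/DTT/glycerol buffer for 30 min at room temperature. The pools were then washed, crosslinked, proximity-ligated, amplified by PCR and sequenced on an Illumina NextSeq500.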
# ETV3L = molecular target: T2, ETV3L (Homo sapiens, UniProt Q6ZN32 1-361)
# T2 sequence: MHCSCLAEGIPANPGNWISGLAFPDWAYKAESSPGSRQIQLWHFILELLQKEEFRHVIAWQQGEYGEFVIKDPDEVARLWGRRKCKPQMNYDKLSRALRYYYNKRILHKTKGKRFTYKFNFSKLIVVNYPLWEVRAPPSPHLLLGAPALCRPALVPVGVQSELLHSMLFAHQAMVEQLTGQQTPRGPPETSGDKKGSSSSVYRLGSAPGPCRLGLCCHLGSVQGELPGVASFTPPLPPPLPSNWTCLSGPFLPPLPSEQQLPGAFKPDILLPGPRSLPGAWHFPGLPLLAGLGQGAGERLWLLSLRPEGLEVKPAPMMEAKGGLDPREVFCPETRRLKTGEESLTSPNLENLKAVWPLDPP
# Summary of the method: as §1
# ETS2 = molecular target: T3, ETS2 (Homo sapiens, UniProt P15036 1-469)
# T3 sequence: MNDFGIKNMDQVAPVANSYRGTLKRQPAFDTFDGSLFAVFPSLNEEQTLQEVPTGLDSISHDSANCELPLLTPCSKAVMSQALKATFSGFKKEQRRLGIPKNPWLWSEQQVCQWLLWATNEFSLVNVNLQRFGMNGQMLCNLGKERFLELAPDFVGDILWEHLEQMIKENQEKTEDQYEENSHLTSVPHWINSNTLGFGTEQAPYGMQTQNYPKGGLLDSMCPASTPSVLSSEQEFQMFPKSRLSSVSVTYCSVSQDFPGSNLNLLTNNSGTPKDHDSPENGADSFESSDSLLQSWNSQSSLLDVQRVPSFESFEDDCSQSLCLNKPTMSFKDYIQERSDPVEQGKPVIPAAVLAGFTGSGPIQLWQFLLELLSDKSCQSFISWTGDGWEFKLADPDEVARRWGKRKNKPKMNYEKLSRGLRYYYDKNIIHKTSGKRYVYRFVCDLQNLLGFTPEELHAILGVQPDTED
# Summary of the method: as §1
# SPDEF = molecular target: T4, SPDEF (Homo sapiens, UniProt O95238 1-335)
# T4 sequence: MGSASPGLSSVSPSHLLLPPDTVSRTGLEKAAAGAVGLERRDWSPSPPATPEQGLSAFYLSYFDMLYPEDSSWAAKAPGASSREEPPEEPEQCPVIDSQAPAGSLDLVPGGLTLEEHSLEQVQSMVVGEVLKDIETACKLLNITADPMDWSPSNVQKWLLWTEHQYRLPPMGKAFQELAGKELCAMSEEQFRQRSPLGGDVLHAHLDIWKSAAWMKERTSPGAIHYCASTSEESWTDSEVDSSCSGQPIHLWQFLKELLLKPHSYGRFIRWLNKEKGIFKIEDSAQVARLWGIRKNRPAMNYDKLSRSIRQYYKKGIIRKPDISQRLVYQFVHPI
# Summary of the method: as §1
# ETV7 = molecular target: T5, ETV7 (Homo sapiens, UniProt Q9Y603 1-341)
# T5 sequence: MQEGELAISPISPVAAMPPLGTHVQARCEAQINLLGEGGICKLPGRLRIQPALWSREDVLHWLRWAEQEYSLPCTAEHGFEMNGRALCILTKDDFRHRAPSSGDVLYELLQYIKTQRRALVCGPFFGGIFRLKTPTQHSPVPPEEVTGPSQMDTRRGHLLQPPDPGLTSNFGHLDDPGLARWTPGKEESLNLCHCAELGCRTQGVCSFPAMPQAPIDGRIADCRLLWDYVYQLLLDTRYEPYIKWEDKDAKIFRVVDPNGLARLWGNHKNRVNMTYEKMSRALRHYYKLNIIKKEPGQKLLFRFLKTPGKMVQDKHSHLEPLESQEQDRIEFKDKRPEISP
# Summary of the method: as §1
# ELF5 = molecular target: T6, ELF5 (Homo sapiens, UniProt Q9UKW6-2 1-255)
# T6 sequence: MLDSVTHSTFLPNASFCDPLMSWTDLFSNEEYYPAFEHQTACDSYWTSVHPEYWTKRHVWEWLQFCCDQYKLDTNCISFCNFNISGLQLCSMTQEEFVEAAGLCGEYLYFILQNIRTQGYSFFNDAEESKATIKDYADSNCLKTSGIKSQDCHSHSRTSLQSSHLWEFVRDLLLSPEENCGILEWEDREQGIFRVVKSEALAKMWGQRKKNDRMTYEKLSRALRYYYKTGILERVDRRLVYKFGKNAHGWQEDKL
# Summary of the method: as §1
# ETV3 = molecular target: T7, ETV3 (Homo sapiens, UniProt P41162-2 1-143)
# T7 sequence: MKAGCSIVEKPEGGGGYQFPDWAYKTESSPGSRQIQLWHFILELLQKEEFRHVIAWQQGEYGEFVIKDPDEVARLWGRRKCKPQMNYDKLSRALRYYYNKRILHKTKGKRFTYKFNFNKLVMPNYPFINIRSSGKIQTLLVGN
# Summary of the method: as §1
# ETV6 = ETV6 (Homo sapiens, UniProt P41212 1-452)
# Summary of the method: as §1
# Chain of ETV6 (P41212 whole entry): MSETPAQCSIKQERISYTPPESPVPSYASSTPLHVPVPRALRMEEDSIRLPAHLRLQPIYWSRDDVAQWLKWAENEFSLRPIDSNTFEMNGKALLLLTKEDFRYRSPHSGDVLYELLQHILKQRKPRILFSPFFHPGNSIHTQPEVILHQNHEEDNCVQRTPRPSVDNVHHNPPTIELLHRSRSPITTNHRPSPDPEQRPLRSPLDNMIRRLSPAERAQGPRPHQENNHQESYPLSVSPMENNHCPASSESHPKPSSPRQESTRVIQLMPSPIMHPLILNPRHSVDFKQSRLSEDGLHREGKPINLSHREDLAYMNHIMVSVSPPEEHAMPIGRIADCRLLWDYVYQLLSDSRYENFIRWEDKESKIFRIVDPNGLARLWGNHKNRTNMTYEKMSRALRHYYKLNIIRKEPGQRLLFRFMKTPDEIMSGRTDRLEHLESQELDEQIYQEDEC
Sequence,binding signal (ERF),binding signal (ETV3L),binding signal (ETS2),binding signal (SPDEF),binding signal (ETV7),binding signal (ELF5),binding signal (ETV3),binding signal (ETV6)
GAAATG,"1.5 fold enrichment (6-mer frequency, TF over GST control)","1.59 fold enrichment (6-mer frequency, TF over GST control)","1.63 fold enrichment (6-mer frequency, TF over GST control)","1.45 fold enrichment (6-mer frequency, TF over GST control)","1.6 fold enrichment (6-mer frequency, TF over GST control)","1.87 fold enrichment (6-mer frequency, TF over GST control)","1.68 fold enrichment (6-mer frequency, TF over GST control)","1.75 fold enrichment (6-mer frequency, TF over GST control)"
TGTAGC,"1.32 fold enrichment (6-mer frequency, TF over GST control)","1.13 fold enrichment (6-mer frequency, TF over GST control)","1.12 fold enrichment (6-mer frequency, TF over GST control)","1.2 fold enrichment (6-mer frequency, TF over GST control)","1.12 fold enrichment (6-mer frequency, TF over GST control)","1.14 fold enrichment (6-mer frequency, TF over GST control)","1.22 fold enrichment (6-mer frequency, TF over GST control)","1.12 fold enrichment (6-mer frequency, TF over GST control)"
CAAATG,"1.25 fold enrichment (6-mer frequency, TF over GST control)","1.11 fold enrichment (6-mer frequency, TF over GST control)","1.15 fold enrichment (6-mer frequency, TF over GST control)","1.19 fold enrichment (6-mer frequency, TF over GST control)","1.2 fold enrichment (6-mer frequency, TF over GST control)","1.1 fold enrichment (6-mer frequency, TF over GST control)","1.13 fold enrichment (6-mer frequency, TF over GST control)","1.18 fold enrichment (6-mer frequency, TF over GST control)"
CCGGTA,"1.4 fold enrichment (6-mer frequency, TF over GST control)","1.46 fold enrichment (6-mer frequency, TF over GST control)","1.54 fold enrichment (6-mer frequency, TF over GST control)","1.96 fold enrichment (6-mer frequency, TF over GST control)","1.35 fold enrichment (6-mer frequency, TF over GST control)","1.83 fold enrichment (6-mer frequency, TF over GST control)","1.68 fold enrichment (6-mer frequency, TF over GST control)","1.65 fold enrichment (6-mer frequency, TF over GST control)"
TCTAAC,"1.22 fold enrichment (6-mer frequency, TF over GST control)","1.19 fold enrichment (6-mer frequency, TF over GST control)","1.19 fold enrichment (6-mer frequency, TF over GST control)","1.14 fold enrichment (6-mer frequency, TF over GST control)","1.29 fold enrichment (6-mer frequency, TF over GST control)","1.15 fold enrichment (6-mer frequency, TF over GST control)","1.18 fold enrichment (6-mer frequency, TF over GST control)","1.22 fold enrichment (6-mer frequency, TF over GST control)"
TTGATT,"1.31 fold enrichment (6-mer frequency, TF over GST control)","1.25 fold enrichment (6-mer frequency, TF over GST control)","1.22 fold enrichment (6-mer frequency, TF over GST control)","1.15 fold enrichment (6-mer frequency, TF over GST control)","1.28 fold enrichment (6-mer frequency, TF over GST control)","1.16 fold enrichment (6-mer frequency, TF over GST control)","1.3 fold enrichment (6-mer frequency, TF over GST control)","1.18 fold enrichment (6-mer frequency, TF over GST control)"
CTATTG,"1.37 fold enrichment (6-mer frequency, TF over GST control)","1.27 fold enrichment (6-mer frequency, TF over GST control)","1.35 fold enrichment (6-mer frequency, TF over GST control)","1.18 fold enrichment (6-mer frequency, TF over GST control)","1.25 fold enrichment (6-mer frequency, TF over GST control)","1.23 fold enrichment (6-mer frequency, TF over GST control)","1.42 fold enrichment (6-mer frequency, TF over GST control)","1.35 fold enrichment (6-mer frequency, TF over GST control)"
TTTGTG,"1.23 fold enrichment (6-mer frequency, TF over GST control)","1.12 fold enrichment (6-mer frequency, TF over GST control)","1.11 fold enrichment (6-mer frequency, TF over GST control)","1.23 fold enrichment (6-mer frequency, TF over GST control)","1.2 fold enrichment (6-mer frequency, TF over GST control)","1.18 fold enrichment (6-mer frequency, TF over GST control)","1.13 fold enrichment (6-mer frequency, TF over GST control)","1.14 fold enrichment (6-mer frequency, TF over GST control)"
TGTCAC,"1.13 fold enrichment (6-mer frequency, TF over GST control)","1.21 fold enrichment (6-mer frequency, TF over GST control)","1.26 fold enrichment (6-mer frequency, TF over GST control)","1.09 fold enrichment (6-mer frequency, TF over GST control)","1.29 fold enrichment (6-mer frequency, TF over GST control)","1.11 fold enrichment (6-mer frequency, TF over GST control)","1.08 fold enrichment (6-mer frequency, TF over GST control)","1.1 fold enrichment (6-mer frequency, TF over GST control)"
CGGTTT,"1.23 fold enrichment (6-mer frequency, TF over GST control)","1.14 fold enrichment (6-mer frequency, TF over GST control)","1.2 fold enrichment (6-mer frequency, TF over GST control)","1.36 fold enrichment (6-mer frequency, TF over GST control)","1.2 fold enrichment (6-mer frequency, TF over GST control)","1.31 fold enrichment (6-mer frequency, TF over GST control)","1.22 fold enrichment (6-mer frequency, TF over GST control)","1.23 fold enrichment (6-mer frequency, TF over GST control)"
AATAGA,"1.19 fold enrichment (6-mer frequency, TF over GST control)","1.16 fold enrichment (6-mer frequency, TF over GST control)","1.1 fold enrichment (6-mer frequency, TF over GST control)","1.05 fold enrichment (6-mer frequency, TF over GST control)","1.17 fold enrichment (6-mer frequency, TF over GST control)","1.11 fold enrichment (6-mer frequency, TF over GST control)","1.09 fold enrichment (6-mer frequency, TF over GST control)","1.17 fold enrichment (6-mer frequency, TF over GST control)"
CTGGCA,"1.28 fold enrichment (6-mer frequency, TF over GST control)","1.27 fold enrichment (6-mer frequency, TF over GST control)","1.25 fold enrichment (6-mer frequency, TF over GST control)","1.13 fold enrichment (6-mer frequency, TF over GST control)","1.4 fold enrichment (6-mer frequency, TF over GST control)","1.19 fold enrichment (6-mer frequency, TF over GST control)","1.2 fold enrichment (6-mer frequency, TF over GST control)","1.28 fold enrichment (6-mer frequency, TF over GST control)"
ATCTAC,"1.44 fold enrichment (6-mer frequency, TF over GST control)","1.36 fold enrichment (6-mer frequency, TF over GST control)","1.32 fold enrichment (6-mer frequency, TF over GST control)","1.24 fold enrichment (6-mer frequency, TF over GST control)","1.21 fold enrichment (6-mer frequency, TF over GST control)","1.3 fold enrichment (6-mer frequency, TF over GST control)","1.2 fold enrichment (6-mer frequency, TF over GST control)","1.29 fold enrichment (6-mer frequency, TF over GST control)"
TGCACC,"1.21 fold enrichment (6-mer frequency, TF over GST control)","1.21 fold enrichment (6-mer frequency, TF over GST control)","1.08 fold enrichment (6-mer frequency, TF over GST control)","1.2 fold enrichment (6-mer frequency, TF over GST control)","1.02 fold enrichment (6-mer frequency, TF over GST control)","1.16 fold enrichment (6-mer frequency, TF over GST control)","1.24 fold enrichment (6-mer frequency, TF over GST control)","1.19 fold enrichment (6-mer frequency, TF over GST control)"
GTTTTG,"1.25 fold enrichment (6-mer frequency, TF over GST control)","1.16 fold enrichment (6-mer frequency, TF over GST control)","1.1 fold enrichment (6-mer frequency, TF over GST control)","1.24 fold enrichment (6-mer frequency, TF over GST control)","1.13 fold enrichment (6-mer frequency, TF over GST control)","1.13 fold enrichment (6-mer frequency, TF over GST control)","1.13 fold enrichment (6-mer frequency, TF over GST control)","1.15 fold enrichment (6-mer frequency, TF over GST control)"
